Sampled rows, rich in hits. Any-hit rate of the full collection: about 9.4%.
Pf growth 96h = Primary qHTS for delayed death inhibitors of the malarial parasite plastid, 96 hour incubation. P. falciparum luciferase reporter growth, 96 h. Potency, µM (highest dose often 28.7 µM), usual class: inhibitors. hit rate 6.9% among 320,000. AID 504834, 2011
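P. falciparum expressing integrated firefly luciferase, in erythrocytes at 2% hematocrit, 0.05% parasitemia, incubated with compounds 96 h at 37 C, 5% CO2. Growth inhibition read as loss of luminescence; two-generation exposure targets delayed-death apicoplast inhibitors.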
Pf growth 48h = Primary qHTS for delayed death inhibitors of the malarial parasite plastid, 48 hour incubation. P. falciparum luciferase growth in erythrocytes, 48 h. Potency, µM (series often up to 28.7 µM), hits mostly inhibitors. hit rate 5.9% among 310,000. AID 504832, 2011
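Compounds are pin-transferred into medium, infected erythrocytes (2% hematocrit, 0.1% parasitemia final) are added, and plates sit one parasite generation at 37 C in 5% CO2. Detection reagent is then added and luminescence measured.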
SARS PLP yeast = qHTS of Yeast-based Assay for SARS-CoV PLP; S. cerevisiae expressing SARS-CoV PLpro, growth rescue; hit rate 0.19% among 330,000; AID 485353, 2010; Potency, µM (series often up to 32.9 µM), most hits filed as activators; calls by dose curve; note: nearly all actives have a fitted effect of over 55% in size
AMA1 RON2 block = qHTS for Inhibitors of AMA1-RON; Towards Development of Antimalarial Drug Lead: Primary Screen; Plasmodium falciparum AMA1 (3D7) - RON2 peptide interaction; AlphaScreen AMA1-biotinylated RON2 peptide binding; Potency, µM (highest dose often 58.2 µM), hits mostly inhibitors; hit rate 0.2% among 360,000; AID 720542, 2013; note: nearly all actives have a fitted effect of over 45% in size
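AMA1 (3D7) with his tag at 25 nM final met compounds first, then biotinylated RON2 peptide at 25 nM; detection used donor plus acceptor beads, 10 µg/mL apiece, read by AlphaScreen after 30 min at room temperature.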
Large screens that a line does not name were inactive. Unless noted, calls come from the whole dose curve; as a rule, active = well fitted curve in the direction sought with a large enough effect; inconclusive = small, poorly fitted or top-dose-only effect, or another doubt; inactive = no such curve, though single readings can be large; an effect the other way counts as inactive or inconclusive.

CC(C)(C)n1ncc2c(=O)n(CC(=O)NCCc3ccccc3)cnc21	none
CCN1C(=O)[C@H]2[C@@H](c3ccc(SC4CCCCC4)cc3)N3CCCC[C@@]3(C(=O)OC)[C@H]2C1=O	Pf growth 96h inconclusive, Pf growth 48h inconclusive
Clc1cccc(Cl)c1CN1CCN(c2ncccn2)CC1	Pf growth 96h inconclusive
COc1ccccc1NC(=O)C(C)Sc1nc2ccccc2c(=O)n1CC1CCCO1 (centres undefined)	Pf growth 96h inconclusive, Pf growth 48h 10µM
COc1cccc(NC(=O)CSc2nccn2-c2cccc(OC)c2)c1	Pf growth 96h 12µM
CCOc1ccc(N=C2NC(=O)C(CC(=O)O)S2)cc1 (centres undefined)	none
CCN(CC)S(=O)(=O)c1cc(NC(=O)C(C)N2CCN(c3ccccn3)CC2)ccc1C (centres undefined)	Pf growth 96h 3.7µM, Pf growth 48h 12µM
C=C(C)c1cccc(C(C)(C)NC(=O)N2CCOCC2)c1	none (no result: Pf growth 96h)
COc1ccc(CN2CCNC(=O)C2CC(=O)NCc2ccc(C)s2)c(OC)c1 (centres undefined)	Pf growth 96h inconclusive
COc1ccc(OC)c(NC2=NC3(CCCC3)N=C(N)N2)c1	none (no result: Pf growth 96h)
CCN(c1ccc(OC)cc1)S(=O)(=O)c1cc(-c2cc(C)no2)ccc1OC	Pf growth 96h inconclusive, Pf growth 48h inconclusive
O=C(CCCN1C(=O)/C(=C/c2ccccc2Cl)SC1=S)NNC(=O)c1ccccc1Cl	Pf growth 96h inconclusive
Cc1ccc2nc(SCC(=O)N3N=C(c4cccs4)CC3c3ccc(F)cc3)nc(=O)n2c1 (centres undefined)	none (no result: Pf growth 96h, Pf growth 48h, SARS PLP yeast)
Cc1ccc(O)c(-c2cc(C(=O)Nc3ccc(S(=O)(=O)Nc4nc(C)cc(C)n4)cc3)[nH]n2)c1	Pf growth 96h 13µM, Pf growth 48h inconclusive
CC(C)OC(=O)c1nn2c(C(F)(F)F)cc(-c3ccco3)nc2c1Cl	Pf growth 96h 13.1µM
COc1ccc(CN2C(=O)C(Cc3ccccc3)Nc3ncnc(N4CCOCC4)c32)cc1 (centres undefined)	Pf growth 96h inconclusive, Pf growth 48h inconclusive
Cc1ccc(-c2ccc(/C=N/NC(=O)c3ccccc3O)o2)cc1	Pf growth 96h 0.828µM, Pf growth 48h 0.586µM (no result: AMA1 RON2 block)
COc1ccc(NC(=O)CN2CCN(c3nc(-c4cccc(OC)c4)cs3)CC2)cc1	Pf growth 48h 8.3µM
CCCCOc1ccc(CNC(=S)N/N=C/c2ccc(OC)c(OC)c2)cc1	Pf growth 96h 4.7µM, SARS PLP yeast inconclusive (no result: Pf growth 48h)
O=C(C[n+]1cccc2ccccc21)c1ccccc1	Pf growth 96h 13.1µM, Pf growth 48h inconclusive
CCN1C(=O)c2ccc(C(=O)Nc3ccc4c(c3)OCO4)cc2C1=O	none
N=C1C=CC(=C(c2ccc(N)cc2)c2ccc(N)cc2)C=C1	AMA1 RON2 block 14µM (no result: Pf growth 96h, Pf growth 48h, SARS PLP yeast)
CCOC(=O)C1(CC2CC2)CCN(Cc2cnc(-c3ccc(OC)cc3)nc2)CC1	Pf growth 96h inconclusive, Pf growth 48h inconclusive
COc1ccc2nc(SCC(=O)Nc3ccc(S(=O)(=O)N4CCCC4)cc3)c(C#N)cc2c1	Pf growth 96h inconclusive, Pf growth 48h 3.3µM
COc1ccc(F)cc1S(=O)(=O)n1cnc2ccccc21	none
CCOc1ccc(N(C)S(=O)(=O)c2ccc(C)c(C(=O)OCC(=O)c3c[nH]c4ccccc34)c2)cc1	Pf growth 96h inconclusive, Pf growth 48h 13µM
Cc1cc(NC(=O)CSc2nnc(-c3cccc(Cl)c3)o2)no1	Pf growth 96h 2.9µM, Pf growth 48h inconclusive
COc1ccccc1-c1c(C#N)c(N)nc2c1CCc1ccccc1-2	Pf growth 48h 11.7µM
CCn1c(SCC(=O)C(C)(C)C)nnc1-c1cnccn1	none
COc1cc2c(c(OC)c1OC)C(c1ccc(O)cc1)CC(=O)O2 (centres undefined)	none (no result: Pf growth 96h, Pf growth 48h)
CCOC(=O)c1ccc(NC(=O)c2sc3nc4n(c(=O)c3c2C)CCC4)cc1	Pf growth 96h 14.7µM, Pf growth 48h inconclusive
CCc1cc2c(NCCO)ncnc2s1	none (no result: Pf growth 96h)
O=C(Nc1ccccc1)N1N=C(c2ccc(F)cc2)CC1c1ccc(F)cc1 (centres undefined)	Pf growth 96h inconclusive
O=C1CC(N2CCN(S(=O)(=O)c3ccccc3F)CC2)C(=O)N1c1ccccc1F (centres undefined)	AMA1 RON2 block 32µM (no result: Pf growth 96h, Pf growth 48h, SARS PLP yeast)
COCC(C)n1c(SCC(=O)NC(=O)Nc2ccc3c(c2)OCCO3)nc2ccccc2c1=O (centres undefined)	Pf growth 96h inconclusive, Pf growth 48h 12µM
COc1cc(-c2ccc(Nc3ccccc3C(=O)O)c(OC)c2)ccc1Nc1ccccc1C(=O)O	Pf growth 96h inconclusive, Pf growth 48h inconclusive, AMA1 RON2 block 18µM
COc1ccc(S(=O)(=O)N(C)C[C@@H]2OCc3cnnn3CCCC(=O)N([C@@H](C)CO)C[C@H]2C)cc1	none (no result: Pf growth 96h, Pf growth 48h, SARS PLP yeast)
CN(Cc1ccccc1)C(=O)c1ccco1	Pf growth 96h 12µM
CCOc1ccc(CNC(=O)NS(=O)(=O)c2ccc(OC)cc2)cc1	Pf growth 96h 2.94µM
Cc1ccc(OCc2nc3c4c(ncn3n2)-c2ccccc2CC42CCCC2)cc1	Pf growth 96h 15µM, Pf growth 48h inconclusive
CC(C)Oc1ccc(C(CC(=O)NCCCN(C)C)c2ccc(F)cc2)cc1 (centres undefined)	Pf growth 96h 11.7µM, Pf growth 48h inconclusive
CCc1ccccc1N1CC23C=CC(O2)C(C(=O)OCC(C)C)C3C1=O (centres undefined)	Pf growth 96h 3.7µM (no result: Pf growth 48h)
COc1cc(O)c(CCC(=O)c2cc(OC)c(OC)c(OC)c2)c(OC)c1	Pf growth 96h inconclusive, Pf growth 48h inconclusive
COc1ccc(C2C(C(=O)N3CCC(C(N)=O)CC3)CC(=O)N2c2ccc(OC)cc2)cc1 (centres undefined)	Pf growth 96h 5.2µM, Pf growth 48h inconclusive
CC(=O)CSc1ccc(-c2nc3ccccc3[nH]2)cn1	Pf growth 96h 8.3µM
Cc1c(C(=O)NCc2ccc(F)cc2)oc2ccc(S(=O)(=O)N3CCOCC3)cc12	Pf growth 48h inconclusive
COc1cccc(NC(=O)CN(C)C(=O)c2ccc(Cl)c(S(=O)(=O)N3CCCCCC3)c2)c1	Pf growth 96h inconclusive, Pf growth 48h inconclusive
CNC(=S)N/N=C/c1cc(C)n(-c2ccc(Cl)c(Cl)c2)c1C	Pf growth 96h 9.3µM, Pf growth 48h 15µM
CN=c1sc2ccccc2n1CC(O)COCc1ccco1 (centres undefined)	AMA1 RON2 block inconclusive (no result: SARS PLP yeast)
Cc1cc(=O)n2[nH]c(-c3ccsc3-n3c(C)ccc3C)cc2n1	Pf growth 96h 6.6µM
CCN(CC)CCCNC(=O)CC1Oc2ccc(C)cc2NC1=O (centres undefined)	none (no result: Pf growth 48h)
CCOC(=O)Nc1ccc2c(c1)Cc1cc([N+](=O)[O-])ccc1-2	none (no result: Pf growth 96h, Pf growth 48h, SARS PLP yeast)
CC1(c2ccccc2)CC(C)(C)N(C(=O)C2CCCO2)c2ccccc21 (centres undefined)	Pf growth 96h 2.3µM (no result: Pf growth 48h)
O=C(c1cccc(F)c1)N1CCN(c2cc(N3CCCCC3)c(F)cc2[N+](=O)[O-])CC1	Pf growth 96h inconclusive, Pf growth 48h inconclusive

Screening data from PubChem BioAssay.
